Most compounds without a hit are left out; they make up all but 3.2% or so of the library.
GLP1R inv ag = GLP-1 receptor (human) inverse agonism. HEK293 GLP-1R CRE-luciferase, luminescence, 24 h; GLP-1R form is constitutively active. Potency, µM (doses to about 38.3 µM), inactives show at the top dose activity change, negative = inhibition, most hits filed as inhibitors. actives 1.6% (n = 410,000). AID 624417; further: on the % scale 0 is the no-effect control and ±100 the full control effect; nearly all actives have a fitted effect of over 55% in size
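Inverse agonism was detected as reduced cAMP-driven luciferase luminescence after 24 h compound treatment. The cells were HEK293 clones expressing constitutively active human GLP-1R with the reporter. Reporter-only and GPR119 cell lines served as counterscreen controls.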
GLP1R ag = activates the human GLP-1 receptor; actives 0.007% (n = 380,000); Potency, µM (doses to about 45.6 µM), for the others: at the top dose activation, hits mostly activators; P43220; HEK293 GLP-1R CRE-luciferase, luminescence, 4-6 h; cells express a hypersensitive GLP-1R form; AID 624172; further: % of control where 0% means no effect
GLP1R cytotox = cytotoxicity in counter-screen for GLP-1R inverse agonists; HEK293 cAMP-luciferase reporter cells, luminescence, 24 h; Potency, µM (highest dose often 38.3 µM), without a hit: at the highest dose activity change, negative = inhibition, usual class: inhibitors; actives 0.13% (n = 410,000); AID 624418;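 further: loss of luciferase light is scored as toxicity; on the % scale 0 is the no-effect control and ±100 the full control effect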
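Cells in DMEM/10% Nu serum/1% pen-strep, 1536-well format. Pre-incubated 12 h, dosed with 23 nL compound, incubated a further 24 h. Luciferase detection, 12 min at room temp, luminescence.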
ClpP mod = qHTS Assay for Activators of ClpP; ATP-dependent Clp protease proteolytic subunit (Bacillus subtilis (strain 168)), P80244; purified B. subtilis ClpP, FRET peptide cleavage, 20 min; Potency, µM (top dose mostly 57.5 µM), for the others: top-dose activity change, negative = active; actives 1.9% (n = 340,000); active means well fitted falling curve with a large enough effect; inconclusive means small, poorly fitted or top-dose-only effect; inactive means no such curve, though single readings can be large or run the other way; further: the source files actives as falling curves though it sought activators and does not explain the sign; nearly all actives have a fitted effect of over 65% in size
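FRET quenching reversal measured ClpP activation: 10 microg/mL B. subtilis ClpP at pH 8 with the FRET-FV decapeptide, read at 430 nm after 320 nm excitation. The 20-min minus 0-min signal was scaled between DMSO/no-enzyme wells and ADEP (5.8 microM final).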
* marks the source's active call; other numbers are inactive results; i = inactive; ? = inconclusive; . = no result given; [ ] = remark or other dose. Unless noted, the call rests on the fitted dose curve; in most records, active means well fitted curve in the direction sought with a large enough effect; inconclusive means small, poorly fitted or top-dose-only effect, or another doubt; inactive means no such curve, though single readings can be large; an effect the other way counts as inactive or inconclusive. Potency means the concentration at half of the fitted maximal effect.

SMILES | GLP1R inv ag | GLP1R ag | GLP1R cytotox | ClpP mod
CCOc1ccc(-c2cc3c(=O)n(Cc4nc(-c5ccc(OC(C)C)cc5)oc4C)ccn3n2)cc1Cl | 12% | 0% | 7% | -1%
COc1ccc(-c2ccc(C(=O)Nc3cccc(C(F)(F)F)c3)c3occc23)c(C)c1 | 4.5µM* | -1% | -5% | 5%
CCOC(=S)SSC(=S)OCC | . | 9% | . | .
CCOc1cccc(C(=O)Nc2ccc3oc(Cc4ccc(Cl)cc4)nc3c2)c1 | 2.2µM* | -3% | -29% | -7%
CCCC(=NCCc1c(C)[nH]c2ccccc12)C1=C(O)CC(c2ccccc2)CC1=O (centres undefined) | 2.5µM* | 6% | ? | -4%
CCNc1nnc(-c2ccc(C)cc2)o1 | 1% | 4% | 2% | 20µM*
CC(C)(C)c1cc(C(=O)NNc2ccc(OC(F)(F)F)cc2)n(Cc2ccccc2)n1 | 2.2µM* | 4% | 6% | .
COc1ccc(C(=O)CSc2nnc(C3CCCCC3)n2N)c(OC)c1 | 5% | 6% | 1% | -1%
N/C(CCS(=O)(=O)c1ccc(Cl)cc1)=N\OC(=O)c1ccc(Cl)cc1 | 18% | -1% | 3% | 2%
CCOC(=O)c1c(C)[nH]c(C)c1S(=O)(=O)N1CCC(C(=O)Nc2ccc(C)cn2)CC1 | 3% | . | -6% | 1%
COc1ccccc1Nc1cc(C(=O)NCc2cccs2)c2ccccc2n1 | ? | -8% | 36% | 12%
Cc1cc(Nc2ccc(Cl)cc2)nc(NCc2ccccc2)n1 | 11µM* | ? | ? | -8%
COC(=O)c1[nH]c2ccc(C)cc2c1NC(=O)CN1CCC(C)CC1 | 6.3µM* | -6% | -19% | 28µM*
CNC(=S)N1N=C(c2ccc(OC)cc2)CC1c1ccccc1Cl (centres undefined) | 10µM* | 12% | 15% | 0%
CN1CCC(N(C)S(=O)(=O)c2ccc(NC(=O)COc3cccc(C(F)(F)F)c3)cc2)CC1 | 11µM* | 2% | -1% | -5%
COc1ccc2c(C)c(C(=O)O)oc2c1 | 27% | -4% | 1% | 25µM*
COc1ccc(OCCCC(=O)Nc2cc(S(=O)(=O)N3CCCCC3)ccc2C)cc1 | 5.6µM* | -5% | 2% | -13%
O=C(NCc1ccco1)c1cc2ccc(O)cc2oc1=O | 358% | -6% | i | -1%
COc1ccccc1S(=O)(=O)N1CCn2cccc2C1C (centres undefined) | 3% | 9% | -2% | 28µM*
NC(=O)c1ccccc1NS(=O)(=O)c1ccccc1 | 3% | -2% | 6% | 28µM*
O=C(Cn1c2ccccc2c(=O)c2ccccc21)Nc1ccccc1F | 14% | 0% | 204% | 13µM*
Cc1ccccc1NC(=O)CNC(=O)c1ccc(C(F)(F)F)cc1 | -4% | 1% | 2% | 1%
Cc1[nH]n2c(=O)cc(-c3ccc(Cl)cc3)nc2c1-c1ccccc1 | 2.8µM* | -16% | 98% | 4%
Cc1cc(C)n(-c2nc3ccccc3nc2N2CCCC2)n1 | -27% | 5% | -1% | 0%
Cc1cc(F)ccc1NC(=O)CCS(=O)(=O)c1cc2c3c(c1)CCN3C(=O)CC2 | 10% | . | 3% | 2%
SMILES | GLP1R inv ag | GLP1R ag | GLP1R cytotox | ClpP mod
Cc1ccc(N(CC(=O)NCCSCc2ccco2)S(=O)(=O)c2ccc(F)cc2)cc1 | ? | 4% | 5% | 1%
O=C(NC1CCCc2ccccc21)c1ccc(S(=O)(=O)N2CCOCC2)cc1 (centres undefined) | -14% | 15% | -7% | 1%
Clc1ccc2c(c1)c1ccccc1n2CN1CCOCC1 | ? | 3% | 7% | -8%
CNC(=S)N1N=C(c2ccc(C)cc2)CC1c1cc(OC)ccc1OC (centres undefined) | 10µM* | 14% | ? | .
C=C1CCC2C(C)(C)[C@@H](O)CC[C@@]2(C)[C@@H]1COc1ccc2ccc(=O)oc2c1 (some centres undefined) | ? | -3% | ? | 4%
COc1ccc(OC2CCN(S(=O)(=O)c3ccc(OC)cc3)CC2)cc1 | 10µM* | 5% | 10% | -3%
CCc1nc(Nc2cccc(O)c2)c2oc3ccccc3c2n1 | ? | 1% | -22% | -11%
Cc1cc(C)c2c(N)c(C(=O)Nc3ccccc3Br)sc2n1 | 19% | 17% | 12% | 4%
COC(=O)C1=C(CN2CCc3ccccc32)NC(=O)NC1c1cc(C)ccc1C (centres undefined) | 8.9µM* | -12% | -24% | -2%
Cc1noc(Cn2c(=O)c3cc4c(cc3n(CC(=O)Nc3ccccc3Br)c2=O)OCO4)n1 | 3% | . | 1% | 11µM*
Cc1ccc(N2C(=O)N3[C@H](c4ccc(F)cc4)[C@@H]4C(=O)N(C5CCCCC5)C(=O)[C@@H]4[C@]3(C)C2=O)cc1 | 10µM* | -3% | -31% | 4%
CC(C(O)c1ccccc1)N(C)CCOC(c1ccccc1)c1ccccc1 (centres undefined) | . | 10% | . | .
CCOC(=O)c1sc2nc(CC(=O)OC)nc(NCc3ccco3)c2c1C | 25% | 1% | 0% | 28µM*
Cc1ccc(NC(=O)CN2C(=O)CSc3ccc(S(=O)(=O)N4CCCCC4)cc32)cc1 | 5µM* | -1% | 8% | 0%
O=C(Nc1ccccc1)c1sc2cc(C(F)(F)F)cnc2c1-c1cccs1 | 3% | -9% | 90% | 32µM*
Nc1c(C(=O)NCCc2ccccc2)sc2nc(N3CCOCC3)c3c(c12)CCCC3 | 8.9µM* | 22% | 19% | .
Cc1cccc(-c2ocnc2C(=O)Nc2ccccc2NC(=O)c2ccccn2)c1 | 0.5µM* | 14% | ? | .
Cn1c(C(=O)NCc2ccccc2)cc2oc3ccccc3c21 | 7% | 10% | -1% | 25µM*
CCc1cccc(CC)c1NC(=O)NC1CCCCC1 | 8% | 0% | 7% | -13%
O=C(Cc1c(O)c2ccccc2[nH]c1=O)NCc1ccccc1F | 8% | -2% | 0% | 28µM*
CCOc1ccc(CNC(=O)c2cc3c(s2)-c2ccccc2OC3)cc1 | -28% | -2% | 4% | 4%
COc1ccc(C2Nc3ccccc3C(=O)N2c2ccc(C)cc2)cc1COc1ccccn1 (centres undefined) | -2% | 2% | -6%[1.53 µM] | 32µM*
CCN1CCCC1Cn1cnc2c([nH]c3ccc(Cl)cc32)c1=O (centres undefined) | ? | -2% | 7% | -23%
Cc1ccc(CN(C(=O)COc2ccc(Cl)c(C)c2)C2CCS(=O)(=O)C2)o1 (centres undefined) | ? | . | -2% | -5%
CCOc1ccc(NC(=O)Cn2c(=O)n(CCCS(=O)(=O)C3CCCCC3)c(=O)c3ccccc32)cc1 | -14% | -1% | -5% | 2%
COCCn1c(=NC(=O)c2ccc(S(=O)(=O)N3CCc4ccccc4C3)cc2)sc2cc(S(N)(=O)=O)ccc21 | 13% | 1% | 6% | 14µM*
